# ELG1 genotoxic – inducers of genotoxicity in HEK293T ELG1-luciferase cells; HEK293T ELG1-luciferase reporter, luminescence, 16 h; Potency, µM (titrated, usually from 46 µM), usual class: activators; 1.3% of 330,000 active; further: nearly all actives have a fitted effect of over 60% in size
#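 Genotoxicity was scored as increased ELG1-luciferase reporter signal, measured by ONE-Glo luminescence (30 min, room temperature). Compound or vehicle exposure of the HEK293T reporter cells lasted 16 hr at 37°C.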
# Rab9 promoter act – Rab9 promoter activation; Huh7 Rab9 promoter-luciferase reporter, luminescence, 24 h; Potency, µM (titrated, usually from 9.22 µM), usual class: activators; 2.8% of 320,000 active; AID 485297; further: nearly all actives have a fitted effect of over 60% in size
#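 Luminescence from Amplite-detected luciferase (10 minutes, ambient) reports Rab9 promoter activation. Before that, stable Rab9-luciferase Huh7 cells (1500/well, reduced-serum OP-MEM I plus 10% FBS) were exposed to compound for 24 hours at 37C.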
# NPC1 prom act – activators of NPC1 promoter. Huh7 NPC1 promoter luciferase reporter, 24 h. Potency, µM (titrated, usually from 9.22 µM), hits mostly activators. 2.4% of 320,000 active; further: nearly all actives have a fitted effect of over 60% in size
#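 Compounds in DMSO were transferred onto Huh7 NPC1-luciferase reporter cells pre-incubated 2 h; after 24 h at 37 °C, Amplite reagent was dispensed and luminescence recorded 10 min later.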
# uPA surface inh – blocks generation of uPA at the cell surface. cell surface uPA generation assay, qHTS. Potency, µM (series often up to 38.3 µM), most hits filed as inhibitors. 0.31% of 330,000 active; active means well fitted inhibition curve with a large enough effect; inconclusive means small, poorly fitted or top-dose-only effect; inactive means no such curve, though single readings can be large or run the other way; tested in mouse RAW 264.7 cells; further: nearly all actives have a fitted effect of over 55% in size
# FLuc counter – counter-screen for miR-21 project: firefly luciferase inhibitors or activators | purified FLuc, Km substrates, luminescence inhibition | 6.9% of 360,000 active | P08659 | Potency, µM (series often up to 57.5 µM), most hits filed as inhibitors; further: nearly all actives have a fitted effect of over 55% in size
# Target sequence (P08659 whole entry, looked up): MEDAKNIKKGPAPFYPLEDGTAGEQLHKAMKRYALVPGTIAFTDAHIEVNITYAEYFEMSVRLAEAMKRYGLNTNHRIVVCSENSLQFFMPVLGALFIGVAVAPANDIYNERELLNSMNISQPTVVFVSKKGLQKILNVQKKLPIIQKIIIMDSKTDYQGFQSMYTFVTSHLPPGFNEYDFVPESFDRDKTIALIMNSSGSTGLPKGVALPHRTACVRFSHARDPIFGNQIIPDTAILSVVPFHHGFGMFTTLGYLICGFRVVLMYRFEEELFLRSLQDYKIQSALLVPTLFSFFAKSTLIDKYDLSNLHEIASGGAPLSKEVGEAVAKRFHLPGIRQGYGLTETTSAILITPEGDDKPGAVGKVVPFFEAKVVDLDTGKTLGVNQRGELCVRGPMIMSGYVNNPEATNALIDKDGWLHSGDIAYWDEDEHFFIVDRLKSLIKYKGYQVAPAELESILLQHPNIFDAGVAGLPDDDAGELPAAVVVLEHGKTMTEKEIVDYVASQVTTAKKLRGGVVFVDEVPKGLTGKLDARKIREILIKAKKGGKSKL
#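 Purified P. pyralis luciferase (10nM final) with 10uM D-luciferin and 10uM ATP (Km levels) in 50mM Tris acetate pH 7.5, 10mM Mg acetate, 0.01% Tween-20, 0.05% BSA; qHTS 6-point titration, ~60 µM downward; luminescence read.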
# SMN2 splice up – SMN2 splice variant enhancement. HEK293 SMN2-luciferase splicing reporter, luminescence, 30-36 h. Potency, µM (highest dose often 46.1 µM), hits mostly activators. 2.8% of 210,000 active. AID 1458; further: nearly all actives have a fitted effect of over 55% in size
#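 HEK293 cells carry an SMN2 […]–luciferase reporter in which exon 7 inclusion puts luciferase in frame. Cells were plated 10-12 h before compound addition, then incubated 30-36 h at 37C. ONE-Glo luminescence was read; sodium butyrate at 4.5 mM final served as control.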
# A number is an active result; - = inactive; ? = inconclusive; . = not tested or not shown; [ ] = another dose, or the depositor's remark. Hits are enriched below; roughly 7.3% of the tested compounds scored in any of these assays. Unless noted, the call rests on the fitted dose curve; in most records, active means well fitted curve in the direction sought with a large enough effect; inconclusive means small, poorly fitted or top-dose-only effect, or another doubt; inactive means no such curve, though single readings can be large; an effect the other way counts as inactive or inconclusive.
SMILES,ELG1 genotoxic,Rab9 promoter act,NPC1 prom act,uPA surface inh,FLuc counter,SMN2 splice up
CCOC(=O)C(/C=C(\C#N)C(=O)OCC)=C(/N)N1CCN(c2ccccc2)CC1,-,-,-,-,-,-
O=C(N/N=C/c1ccc(Cl)c([N+](=O)[O-])c1)c1ccc2nc[nH]c2c1,-,-,-,-,?,-
Cc1c(NC(=O)c2ccc3nsnc3c2)cccc1[N+](=O)[O-],-,-,-,?,-,.
COc1ccc2nc(NC(=O)CN3C(=O)NC4(CCCC4)C3=O)sc2c1,-,-,-,-,12µM,.
Cc1ccccc1-c1nc(CNC(=O)Nc2ccccc2)c(C)o1,.,.,.,.,-,.
Cc1cccc(C2NC(=O)c3c(sc4c3CCN(C)C4)N2)c1O (stereo not given),.,.,.,.,23.9µM,15.8µM
Nc1ncnc2c1ncn2[C@H]1O[C@@H](CSCC[C@@H](N)C(=O)O)[C@H](O)[C@@H]1O,.,.,.,.,.,-
O=C(COc1ccc(Cl)cc1Cl)Nc1ccccn1,-,0.1µM,?,.,0.076µM,-
COC(=O)c1sc(NC(=O)c2c(-c3ccccc3)noc2C)nc1C,-,-,-,-,?,.
COC(=O)/C(=C/c1ccc(OC)cc1)NC(=O)c1ccco1,-,-,-,-,-,-
CC(=O)c1sc(-c2ccccc2)cc1N,-,-,-,-,?,.
O=C(O)c1ccccc1C(=O)Nc1ccc(Oc2cccc3ccccc23)cc1,-,-,-,-,24µM,-
NC(Cc1cnc[nH]1)C(=O)Nc1ccc2ccccc2c1 (stereo not given),.,.,.,.,.,12.6µM
COc1cccc(NC(=O)Nc2ccc3snnc3c2)c1,.,.,.,.,16.9µM,-
Cc1ccc(-n2c(=O)c3ccc(C(=O)NCc4ccccc4Cl)cc3n(Cc3ccccc3F)c2=O)cc1,.,.,.,.,-,-
CC(C)Cc1nnc(NC(=O)c2ccc3c(c2)OCCO3)s1,?,0.631µM,2µM,-,1.9µM,.
Nc1cccc(-c2cn3cc(C(F)(F)F)cc(Cl)c3n2)c1,?,1.58µM,1µM,.,1.9µM,7.94µM
COc1ccc(-c2nc3ccc(C)cn3c2NCc2ccc3c(c2)OCO3)cc1,-,?,-,-,13µM,-
Cc1sc(NC(=O)c2cccs2)nc1-c1ccccc1,-,?,-,-,11µM,.
Cc1cc(=O)n(Cc2ccc(F)cc2Cl)c2c1c(C)nn2C,.,.,.,.,-,.
C(=N\n1cnnc1)/c1ccc(OCc2ccccc2)cc1,?,-,-,.,?,-
Cc1ccc(-n2nc(CO)c(C(=O)NCc3ccccn3)n2)cc1C,.,.,.,.,?,-
COc1ccc(-c2csc(NC(=O)c3ccc(OCC(=O)N4CCOCC4)c(OC)c3)n2)cc1,-,-,-,-,17µM,-
NC(=S)N/N=C/c1ccc2c(c1)OCCO2,?,?,-,.,?,-
CCOc1ccc(N2C(=O)CS(=O)(=O)C23C(=O)N(Cc2cccc(Cl)c2)c2ccccc23)cc1 (stereo not given),.,.,.,.,-,.
SMILES,ELG1 genotoxic,Rab9 promoter act,NPC1 prom act,uPA surface inh,FLuc counter,SMN2 splice up
COc1ccc(Cc2nc(-c3cccc(C)c3)no2)cc1,?,?,?,-,13µM,-
Clc1ccc(-c2nc3n(n2)Cc2ccccc2-3)cc1,?,1.6µM,3.2µM,-,0.54µM,0.5µM
O=C1COc2cc(S(=O)(=O)CCC(=O)NC3CCCCC3)c(Cl)cc2N1,.,.,.,.,-,.
COc1ccc(Nc2ncnc3c2cnn3C)c(OC)c1,.,.,.,.,-,.
CC(C)Sc1nc2sc3c(c2c(=O)n1-c1ccccc1)CCCC3,.,.,.,.,-,-
Cc1ccc(NC(=O)c2nnn(-c3cccc(C(F)(F)F)c3)c2N)cc1,-,-,-,-,-,-
COc1cc(C2CC(=O)N(c3ccc(C)c(Cl)c3)C3=C2C(=O)OC3)cc(OC)c1OC (stereo not given),.,.,.,.,-,-
CCN1C(=O)CC(c2ccccc2)CC1=O,-,-,-,-,-,.
Cc1cccc(-c2ccc3c(c2)C2CC3CCN2Cc2ccc3c(c2)OCO3)c1 (stereo not given),.,.,.,-,.,.
CCn1c(C)cc(/C=C2\SC(=O)N(CC(=O)Nc3ccc(C)c(C)c3)C2=O)c1C,-,-,-,-,-,-
CCOc1ccc2nc(NC(=O)CSCC(=O)Nc3cc(C)on3)sc2c1,?,3.2µM,?,-,?,.
COc1ccccc1CNC(=O)CN1c2cccc3cccc(c23)S1(=O)=O,-,-,-,-,24µM,.
COc1ccc(-n2nnnc2SCc2nc3ccccc3s2)cc1,16µM,?,-,-,11µM,-
O=C(Nc1ccc(Cl)cc1)Nc1cccc2nsnc12,?,?,?,?,4.8µM,.
COc1ccc(Cc2nnc(N/N=C(\C)c3ccccc3)[nH]c2=O)cc1OC,-,-,-,-,-,.
O=C(Nc1ccc2c(c1)OCO2)OCc1ccccc1,?,1.3µM,1.6µM,.,6µM,20µM
Cc1ccc(CO/N=C/C2=C(Cl)c3ccccc3CC2)cc1,.,.,.,-,-,-
Cn1cccc1/C=N/NC(=O)c1cccc(OC(F)(F)C(F)F)c1,-,-,-,-,21µM,-
O=C(Nc1sc2c(c1C(=O)O)CCCC2)c1cccc(Cl)c1,-,?,?,?,24µM,.
Cc1cccc(N2CCN(C(=O)c3cn(C4CCCCC4)c(=O)c4c3c3ccccc3n4C)CC2)c1C,.,.,.,.,-,-
O=C(CCl)Nc1ccccc1C(=O)Nc1ccc2c(c1)OCO2,-,0.398µM,0.708µM,-,-,.
CCC(Oc1ccccc1-c1nnc(-c2ccccc2)o1)C(=O)Nc1ccc(C(C)=O)cc1 (stereo not given),.,.,.,.,-,.
Cc1c(/C=C/C(=O)c2cccs2)cnn1C,20.6µM,?,?,-,9.53µM,-
Cc1ccccc1Nc1nc(N)nc(-c2oc3ccccc3c2C)n1,?,2.2µM,?,-,21µM,.
Nc1ccccc1C(=O)N1CCc2ccccc21,-,?,?,-,19µM,.
SMILES,ELG1 genotoxic,Rab9 promoter act,NPC1 prom act,uPA surface inh,FLuc counter,SMN2 splice up
O=C(Oc1ccccc1F)c1ccc2c(=O)n3c(nc2c1)CCC3,-,-,-,-,15µM,.
CC(C)(C)c1cc(NCc2ccccn2)n2ncc(-c3ccccc3)c2n1,-,-,-,-,17µM,.
CCOC(=O)c1c(NC(=O)C2c3ccccc3Oc3ccccc32)sc(C)c1CC,.,.,.,.,-,-
COc1cc2c(C#N)c(N3CCc4ccccc4C3)nc(N)c2c(N)n1,-,-,-,-,21µM,-
COc1cccc(/C=C2\SC(=S)N(N3CCOCC3)C2=O)c1OC,?,-,-,-,16.9µM,-
COc1ccc(-c2cc(C(=O)OCC(=O)NC(C)(C)C)c3ccccc3n2)cc1,-,-,-,.,12µM,-
CC(C)(C)C1CCc2c(sc(NC(=O)C3CCCO3)c2C(N)=O)C1 (stereo not given),-,-,-,-,21.3µM,-
Cc1ccc(C)c(-n2nnc(C(=O)Nc3ccc(Br)cc3)c2C)c1,.,.,.,.,-,.
COc1ccc(Cn2cc(C(=O)c3ccc(OC)cc3)c(=O)c3cc4c(cc32)OCCO4)cc1,.,.,.,.,-,-
Cc1cc(C)n2ncc(C(=O)Nc3cccc(O)c3)c2n1,-,-,-,-,-,-
O=C(/C=C/c1ccccc1)c1c[nH]c2ccccc12,?,0.35µM,0.63µM,?,0.19µM,.
Cn1c(=O)c(=O)n(C)c2cc(N3CCCC3)c(NC(=O)c3ccccc3Cl)cc21,.,.,.,.,-,-

# Compound activity from PubChem.
